Records with an inconclusive call do not appear. Active and inactive are the calls of the source. Unless noted, calls follow the shape of the dose curve; as a rule, active = well fitted curve in the direction sought with a large enough effect in the repeat runs; inconclusive = weak or mixed curves; inactive = no such curve, though single readings can be large; an effect the other way counts as inactive or inconclusive. Positions of bridges follow the written chain, without caps; N, C: chain ends. Non-standard residues stand in square brackets, D forms with d. Residues, ends and D or L forms follow the SMILES beside them. *: point of attachment. X1 = CC[C@@H](C)[C@@H](N)C1=N[C@H](C(=O)*)CS1; d(aIle) = CC[C@H](C)[C@@H](N)C(=O)O; dOrn = NCCC[C@@H](N)C(=O)O

Assay [1] is described as follows: qHTS assay for small molecule agonists of the p53 signaling pathway (AID 651631; calls by dose curve; also: nearly all actives have a fitted effect of over 15% in size; also: potency is read from the fitted curve at half-maximal effect). In outline:
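HCT-116 cells carrying a stable p53 response element–beta-lactamase reporter were plated, rested 5 h at 37 °C, then exposed to compound in DMSO for 16 h at 37 °C; reporter activity was read as FRET substrate fluorescence after 2 h at room temperature.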
For orientation: In qHTS, concentration-response curves come from the screen itself.

The nature of assay [2]: qHTS assay for small molecules that induce genotoxicity in human embryonic kidney cells expressing luciferase-tagged ATAD5 (AID 651632). Also: nearly all actives have a fitted effect of over 15% in size. Also: potency is read from the fitted curve at half-maximal effect. In outline: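 Test compounds were delivered by pin tool onto HEK293T reporter cells (2,000/well) expressing ATAD5 fused to luciferase. After 16 hr at 37C, 5% CO2, Amplite was added for 30 min at room temperature and luminescence was measured.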

Assay [3] is described as follows: qHTS assay for small molecule agonists of the p53 signaling pathway - cell viability (AID 651633; calls by dose curve; also: nearly all actives have a fitted effect of over 30% in size; also: potency is read from the fitted curve at half-maximal effect). In outline:
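p53RE-bla cells, seeded at 4,000 per well and rested 5 h at 37 C/5% CO2, received compounds in DMSO for 16 h at 37 C. CellTiter-Glo was then added, and luminescence was read after 30 min at room temperature to gauge cytotoxicity.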

The nature of assay [4]: qHTS assay for small molecules that induce genotoxicity in human embryonic kidney cells expressing luciferase-tagged ATAD5 - cell viability (AID 651634; calls by dose curve; also: nearly all actives have a fitted effect of over 25% in size). A digest of the protocol:
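Quantitative high-throughput format. HEK293T cells expressing ATAD5 fused to luciferase were plated at 2,000 cells/well and treated 15.5 hr with compound versus DMSO. Viability was determined by fluorescent live-cell protease substrate, 30 min at 37C.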

Assay [5] in a line: qHTS assay for small molecule disruptors of the mitochondrial membrane potential - cell viability (AID 720634; calls by dose curve;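 also: human HepG2 liver cancer cells; series mostly up to about 83 µM; nearly all actives have a fitted effect of over 20% in size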). A digest of the protocol: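 Same-well counter-screen: following the MMP dye addition, CellTiter-Glo was added to 1 hr compound-treated HepG2 cells and luminescence read after 30 min at room temperature.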
Assay [6] in a line: qHTS assay for small molecule disruptors of the mitochondrial membrane potential (AID 720635). Also: potency is read from the fitted curve at half-maximal effect. In outline:
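HepG2 cells (2,000/well) attached overnight at 37C, then took compound for 1 hr at 37C, 5% CO2. Mito-MPS dye was added for 30 min; fluorescence was read at 490/535 nm (monomers) and 540/590 nm (aggregates).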

The nature of assay [7]: qHTS assay to test for compound auto fluorescence at 590 nm (red) in HepG2 cells (AID 720674). In outline: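 Rose Bengal sodium served as the red fluorophore standard. HepG2 monolayers (overnight attachment, MEM with 10% FBS) were exposed to test compounds for 1 hr at 37 C and read at Ex 540/Em 590 nm.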
A short description of assay [8]: qHTS assay to test for compound auto fluorescence at 535 nm (green) in HepG2 cells (AID 720675).
Assay [9] can be described thus: qHTS assay to test for compound auto fluorescence at 460 nm (blue) in HEK293 cells (AID 720678). In outline: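 Measured: blue fluorescence (Ex 405/Em 460 nm) of compound-treated HEK293 cells, incubated overnight at 37C with 5% CO2 and scaled to triamterene equivalents.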
Assay [10] can be described thus: qHTS assay to test for compound auto fluorescence at 590 nm (red) in HEK293 cells (AID 720679). A digest of the protocol:
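Using HEK293 cells at 2,000 per well, the screen added 23 nL of each compound after cell attachment and incubated overnight (37C, 5% CO2). The plate reader then captured red-label fluorescence, Ex/Em 540/590nm.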

With `CCCCCCCCCCCCCCCC(=O)OC[C@H](COP(=O)([O-])OCC[N+](C)(C)C)OC(=O)CCCCCCCCCCCCCCC`, the Potency result in [1], in [2], in assay [3], in assay [4], in assay [5] and in assay [6] was “inactive” each time. Further, the Potency result in assay [8] and in assay [9] was “inactive” in each case. For the same molecule, the result in assay [7] and in [10] was inactive.

With `NC(N)=NCc1cccc(I)c1`, the Potency result in assay [1], in assay [2], in assay [3], in assay [4], in [5] and in [6] was “inactive” in each case. The Potency entry in [8] and in assay [9] was “inactive” each time. The molecule was called inactive in assay [7] and in assay [10].

On to `NC(=O)C1c2ccccc2CCc2ccccc21`, for which the Potency entry in [1], in assay [2], in [3], in [4], in [5] and in assay [6] was “inactive” throughout. For the same molecule, the Potency result in assay [8] and in assay [9] was “inactive” throughout. Also, the molecule was called inactive in [7] and in [10].

On to `O=C(CCCN1CCN2CCCC2C1)c1ccc(F)cc1` (stereo not given), for which the Potency result in [1], in [2], in assay [3], in assay [4], in assay [5] and in assay [6] was “inactive” each time. The Potency result in assay [8] and in assay [9] was “inactive” in each case. In addition, the molecule was classed as inactive in assay [7] and in assay [10].

As for `CC1CCCCN1CCCOC(=O)c1ccccc1` (stereo not given), the Potency result in assay [1], in assay [2], in assay [3], in assay [4], in assay [5] and in assay [6] was “inactive” each time. The Potency entry in assay [8] and in [9] was “inactive” throughout. Moreover, the call in [7] and in assay [10] was inactive.

For the molecule `CCN(CC)CCNC(=O)c1ccc(NS(C)(=O)=O)cc1`, the Potency result in assay [1], in assay [2], in [3], in assay [4], in [5] and in assay [6] was “inactive” throughout. For the same molecule, the Potency result in assay [8] and in assay [9] was “inactive” throughout. The outcome in assay [7] and in [10] was inactive.

On to `S=C1NC=NC2N=CNC12` (stereo not given), for which the values for the Potency in assay [1], in assay [3] and in [6] were 3.44 µM (active), 545 nM (active) and 4.86 µM (active), respectively. The Potency result in assay [2], in assay [4], in [5], in [8] and in assay [9] was “inactive” in each case. The molecule was called inactive in assay [7] and in [10].

With `CC[C@@H](C)[C@@H](N)C1=N[C@H](C(=O)N[C@@H](CC(C)C)C(=O)N[C@@H](CCC(=O)O)C(=O)N[C@@H](C(=O)N[C@@H]2CCCCNC(=O)[C@@H](CC(N)=O)NC(=O)[C@@H](CC(=O)O)NC(=O)[C@@H](Cc3cnc[nH]3)NC(=O)[C@@H](Cc3ccccc3)NC(=O)[C@@H]([C@H](C)CC)NC(=O)[C@@H](CCCN)NC2=O)[C@@H](C)CC)CS1` (X1-LE[d(aIle)][dK][dOrn][dI][dF][dH][dD][dN]; lactam 4-C), the Potency entry in assay [1], in assay [2], in assay [3], in assay [4], in [5] and in assay [6] was “inactive” throughout. In addition, the Potency result in assay [8] and in [9] was “inactive” in each case. Also, the result in assay [7] and in assay [10] was inactive.

As to `CNCC(=O)N[C@@H](CCCN=C(N)N)C(=O)N[C@H](C(=O)N[C@@H](Cc1ccc(O)cc1)C(=O)N[C@H](C(=O)N[C@@H](Cc1cnc[nH]1)C(=O)N1CCC[C@H]1C(=O)N[C@@H](C)C(=O)O)C(C)C)C(C)C`, the Potency result in assay [1], in [2], in assay [3], in assay [4], in assay [5] and in [6] was “inactive” throughout. In addition, the Potency entry in assay [8] and in assay [9] was “inactive” throughout. In addition, the molecule was called inactive in assay [7] and in assay [10].

For `NCC[C@H](O)C(=O)N[C@@H]1C[C@H](N)[C@@H](O[C@H]2O[C@H](CN)CC[C@H]2N)[C@H](O)[C@H]1O[C@H]1O[C@H](CO)[C@@H](O)[C@H](N)[C@H]1O`, the Potency entry in assay [1], in assay [2], in assay [3], in assay [4], in [5] and in [6] was “inactive” each time. Further, the Potency result in assay [8] and in assay [9] was “inactive” each time. Besides, the outcome in [7] and in [10] was inactive.

As for `NC(=S)NS(=O)(=O)c1ccc(N)cc1`, the Potency result in assay [1], in assay [2], in assay [3], in assay [4], in [5] and in assay [6] was “inactive” in each case. For the same molecule, the Potency result in assay [8] and in assay [9] was “inactive” each time. For the same molecule, the call in assay [7] and in assay [10] was inactive.

Take `O=P(O)(O)CP(=O)(O)O`: the Potency result in assay [1], in assay [2], in assay [3], in assay [4], in assay [5] and in assay [6] was “inactive” each time. Moreover, the Potency result in [8] and in assay [9] was “inactive” each time. Also, the molecule was called inactive in assay [7] and in assay [10].

`CO/N=C(\C(=O)N[C@@H]1C(=O)N2C(C(=O)O)=C(CSc3nc(C)c(CC(=O)O)s3)CS[C@H]12)c1csc(N)n1`: the Potency result in assay [1], in [2], in assay [3], in [4], in assay [5] and in assay [6] was “inactive” in each case. Besides, the Potency entry in assay [8] and in assay [9] was “inactive” each time. Moreover, the molecule was called inactive in [7] and in assay [10].

On to `NCCO/C=C/[C@H](N)C(=O)O`, for which the Potency result in assay [1], in assay [2], in assay [3], in [4], in assay [5] and in assay [6] was “inactive” in each case. For the same molecule, the Potency result in assay [8] and in assay [9] was “inactive” throughout. For the same molecule, the molecule was called inactive in [7] and in assay [10].

As to `CC(C)CCC[C@@H](C)[C@H]1CC[C@H]2[C@@H]3CC=C4C[C@@H](O)CC[C@]4(C)[C@H]3CC[C@]12C`, the Potency result in assay [1], in [2], in assay [3], in assay [4], in [5] and in assay [6] was “inactive” throughout. Further, the Potency result in [8] and in assay [9] was “inactive” throughout. For the same molecule, the molecule was called inactive in assay [7] and in [10].

As to `CC1CCCC(C)N1NC(=O)c1ccc(Cl)c(S(N)(=O)=O)c1` (stereo not given), the Potency result in assay [1], in [2], in assay [3], in assay [4], in [5] and in assay [6] was “inactive” in each case. For the same molecule, the Potency result in [8] and in assay [9] was “inactive” throughout. The call in [7] and in [10] was inactive.

`OCl`: the Potency entry in [1], in assay [2], in assay [3], in [4], in assay [5] and in [6] was “inactive” throughout. The Potency entry in assay [8] and in assay [9] was “inactive” in each case. Also, the call in [7] and in assay [10] was inactive.

For `CC(C)OC(=O)Nc1ccc2nc(-c3cscn3)[nH]c2c1`, the Potency is 2.37 µM (active) in assay [1], 10.6 µM (active) in assay [2] and 9.87 µM (active) in assay [6]. The Potency entry in assay [3], in assay [4], in assay [5], in [8] and in assay [9] was “inactive” throughout. The molecule was called inactive in [7] and in assay [10].

Turning to `O=C(O)/C=C/C(O)c1ccc(Cl)cc1` (stereo not given), the Potency result in assay [1], in [2], in [3], in assay [4], in [5] and in assay [6] was “inactive” in each case. Moreover, the Potency entry in assay [8] and in [9] was “inactive” each time. For the same molecule, the molecule was called inactive in [7] and in assay [10].

For `C[Se]CC[C@H](N)C(=O)O`, the Potency result in assay [1], in assay [2], in assay [3], in assay [4], in assay [5] and in [6] was “inactive” throughout. Besides, the Potency entry in assay [8] and in assay [9] was “inactive” each time. The molecule was classed as inactive in [7] and in assay [10].

For `CC/C(=C(/CC)c1ccc(OP(=O)(O)O)cc1)c1ccc(OP(=O)(O)O)cc1`, the Potency result in [1], in assay [2], in assay [3], in [4], in assay [5] and in assay [6] was “inactive” in each case. Further, the Potency result in [8] and in [9] was “inactive” each time. Also, the result in [7] and in assay [10] was inactive.

Regarding `O=P(O)(O)OP(=O)(O)OP(=O)(O)O`, the Potency entry in [1], in [2], in [3], in [4], in [5] and in [6] was “inactive” throughout. Further, the Potency entry in assay [8] and in assay [9] was “inactive” throughout. Also, the molecule was classed as inactive in assay [7] and in assay [10].

`CC(C)Cc1ccc([C@H](C)C(=O)O)cc1`: the Potency entry in assay [1], in assay [2], in assay [3], in [4], in assay [5] and in assay [6] was “inactive” throughout. Further, the Potency result in [8] and in assay [9] was “inactive” throughout. For the same molecule, the call in [7] and in [10] was inactive.

For the molecule `CC/C=C\C/C=C\C/C=C\C/C=C\C/C=C\C/C=C\CCC(=O)O`, the Potency result in assay [1], in assay [2], in assay [3], in [4], in [5] and in [6] was “inactive” throughout. Moreover, the Potency entry in assay [8] and in assay [9] was “inactive” each time. Moreover, the result in assay [7] and in assay [10] was inactive.
